Results taken from paper PMC7862700, “An all-to-all approach to the identification of sequence-specific readers for epigenetic DNA modifications on cytosine”.

Experiments:
Assay in all cases: DAPPL (digital affinity profiling via proximity ligation, sequencing); 10 mM Tris-HCl pH 7.5, 50 mM NaCl, 1 mM DTT, 4% glycerol, room temperature, 30 min; GST-TFs on glutathione beads, 16-mer random dsDNA library, 0.1% formaldehyde crosslink after washing; high values mean tight binding
[1] = biological target: T1, FEV (Homo sapiens, UniProt Q99581 1-238); details: protein: recombinant; tags: N-terminal GST; dsDNA, one strand shown
T1 sequence: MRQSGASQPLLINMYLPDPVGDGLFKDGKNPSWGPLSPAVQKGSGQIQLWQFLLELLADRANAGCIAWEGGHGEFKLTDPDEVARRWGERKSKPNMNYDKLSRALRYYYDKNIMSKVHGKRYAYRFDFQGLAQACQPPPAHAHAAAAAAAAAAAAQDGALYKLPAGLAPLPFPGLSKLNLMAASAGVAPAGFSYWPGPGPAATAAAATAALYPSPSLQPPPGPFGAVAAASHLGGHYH
Procedure, shortened: (§1)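 GST fusions of human transcription factors were expressed in yeast and captured with glutathione beads. Once given DNA barcodes and pooled alongside a tag-only sample, they were incubated for 30 min at room temperature with 200 nmole of a random double-stranded 16-mer DNA library in Tris/NaCl/DTT/glycerol buffer, then washed, crosslinked (0.1% formaldehyde), proximity-ligated, PCR-amplified and sequenced on an Illumina NextSeq500. The binding signal of each hexamer is its read frequency for a factor divided by its frequency for the tag-only sample.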

[2] = biological target: ETV5 (Homo sapiens, UniProt P41161 1-510); details: protein: recombinant; tags: N-terminal GST; dsDNA, one strand shown
Procedure, shortened: as §1

[3] = biological target: HSF1 (Homo sapiens, UniProt Q00613 1-529); details: protein: recombinant; tags: N-terminal GST; chain copies: 3; dsDNA, one strand shown
Procedure, shortened: as §1

[4] = biological target: T2, SPIC (Homo sapiens, UniProt Q8N5J4 1-248); details: protein: recombinant; tags: N-terminal GST; dsDNA, one strand shown
T2 sequence: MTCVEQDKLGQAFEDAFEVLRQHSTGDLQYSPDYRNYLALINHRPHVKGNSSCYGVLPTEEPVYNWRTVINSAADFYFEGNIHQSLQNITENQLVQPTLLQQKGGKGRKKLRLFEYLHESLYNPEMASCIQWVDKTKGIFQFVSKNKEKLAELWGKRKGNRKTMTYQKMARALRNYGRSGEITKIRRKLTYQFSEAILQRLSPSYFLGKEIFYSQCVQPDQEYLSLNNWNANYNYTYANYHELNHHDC
Procedure, shortened: as §1

[5] = biological target: ELF4 (Homo sapiens, UniProt Q99607 1-663); details: protein: recombinant; tags: N-terminal GST; dsDNA, one strand shown
Procedure, shortened: as §1

[6] = biological target: T3, ELK4 (Homo sapiens, UniProt P28324-2 1-405); details: protein: recombinant; tags: N-terminal GST; dsDNA, one strand shown
T3 sequence: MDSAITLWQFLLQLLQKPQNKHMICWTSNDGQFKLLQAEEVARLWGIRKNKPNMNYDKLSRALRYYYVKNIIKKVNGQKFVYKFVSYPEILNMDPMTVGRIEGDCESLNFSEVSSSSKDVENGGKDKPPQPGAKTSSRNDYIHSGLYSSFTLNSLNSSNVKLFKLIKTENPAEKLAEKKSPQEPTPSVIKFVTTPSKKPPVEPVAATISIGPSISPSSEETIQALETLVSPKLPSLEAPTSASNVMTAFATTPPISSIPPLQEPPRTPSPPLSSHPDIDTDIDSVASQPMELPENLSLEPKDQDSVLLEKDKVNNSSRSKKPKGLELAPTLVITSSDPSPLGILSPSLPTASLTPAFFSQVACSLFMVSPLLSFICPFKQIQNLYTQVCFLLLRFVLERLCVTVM
Procedure, shortened: as §1

[7] = biological target: T4, ETV2 (Homo sapiens, UniProt O00321 1-342); details: protein: recombinant; tags: N-terminal GST; dsDNA, one strand shown
T4 sequence: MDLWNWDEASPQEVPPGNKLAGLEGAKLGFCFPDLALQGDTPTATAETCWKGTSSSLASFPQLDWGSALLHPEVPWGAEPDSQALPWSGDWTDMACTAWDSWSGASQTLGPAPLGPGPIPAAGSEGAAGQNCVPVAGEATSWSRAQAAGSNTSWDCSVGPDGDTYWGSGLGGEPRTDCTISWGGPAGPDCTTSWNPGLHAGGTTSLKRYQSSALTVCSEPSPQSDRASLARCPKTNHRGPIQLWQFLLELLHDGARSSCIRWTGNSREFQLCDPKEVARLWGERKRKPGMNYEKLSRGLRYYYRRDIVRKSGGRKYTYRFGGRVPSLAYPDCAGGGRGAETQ
Procedure, shortened: as §1

[8] = biological target: T5, ELF3 (Homo sapiens, UniProt P78545 1-371); details: protein: recombinant; tags: N-terminal GST; dsDNA, one strand shown
T5 sequence: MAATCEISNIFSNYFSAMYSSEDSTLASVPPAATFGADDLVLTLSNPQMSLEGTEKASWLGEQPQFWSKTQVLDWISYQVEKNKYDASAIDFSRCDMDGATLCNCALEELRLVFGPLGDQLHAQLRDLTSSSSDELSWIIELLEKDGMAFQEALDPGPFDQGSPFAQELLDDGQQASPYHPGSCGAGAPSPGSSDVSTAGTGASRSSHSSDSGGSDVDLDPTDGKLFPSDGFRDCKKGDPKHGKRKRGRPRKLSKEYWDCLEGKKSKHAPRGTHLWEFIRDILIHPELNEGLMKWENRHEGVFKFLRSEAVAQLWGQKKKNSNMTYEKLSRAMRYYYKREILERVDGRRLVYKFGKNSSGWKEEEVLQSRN
Procedure, shortened: as §1

[9] = biological target: CRX (Homo sapiens, UniProt O43186 1-299); details: protein: recombinant; tags: N-terminal GST; dsDNA, one strand shown
Procedure, shortened: as §1

[10] = biological target: ETV1 (Homo sapiens, UniProt P50549 1-477); details: protein: recombinant; tags: N-terminal GST; dsDNA, one strand shown
Procedure, shortened: as §1

[11] = biological target: T6, ERF (Homo sapiens, UniProt P50548 1-548); details: protein: recombinant; tags: N-terminal GST; dsDNA, one strand shown
T6 sequence: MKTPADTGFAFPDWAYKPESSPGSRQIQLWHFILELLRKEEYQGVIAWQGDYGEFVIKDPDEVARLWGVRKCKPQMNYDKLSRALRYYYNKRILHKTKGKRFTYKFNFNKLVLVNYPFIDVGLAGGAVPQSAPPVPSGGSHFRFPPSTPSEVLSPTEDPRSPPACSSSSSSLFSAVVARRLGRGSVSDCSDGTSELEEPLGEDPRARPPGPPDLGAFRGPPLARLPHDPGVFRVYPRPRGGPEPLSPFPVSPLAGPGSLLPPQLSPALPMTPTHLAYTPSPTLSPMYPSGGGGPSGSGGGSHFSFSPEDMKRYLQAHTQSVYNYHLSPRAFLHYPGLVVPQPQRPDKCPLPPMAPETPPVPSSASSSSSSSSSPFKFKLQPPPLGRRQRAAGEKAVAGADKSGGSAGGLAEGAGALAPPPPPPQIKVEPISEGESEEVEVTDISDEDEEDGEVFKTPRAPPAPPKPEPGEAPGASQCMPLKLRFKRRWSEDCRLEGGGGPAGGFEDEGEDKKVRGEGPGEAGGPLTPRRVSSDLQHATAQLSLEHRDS
Procedure, shortened: as §1

[12] = biological target: T7, ETV3L (Homo sapiens, UniProt Q6ZN32 1-361); details: protein: recombinant; tags: N-terminal GST; dsDNA, one strand shown
T7 sequence: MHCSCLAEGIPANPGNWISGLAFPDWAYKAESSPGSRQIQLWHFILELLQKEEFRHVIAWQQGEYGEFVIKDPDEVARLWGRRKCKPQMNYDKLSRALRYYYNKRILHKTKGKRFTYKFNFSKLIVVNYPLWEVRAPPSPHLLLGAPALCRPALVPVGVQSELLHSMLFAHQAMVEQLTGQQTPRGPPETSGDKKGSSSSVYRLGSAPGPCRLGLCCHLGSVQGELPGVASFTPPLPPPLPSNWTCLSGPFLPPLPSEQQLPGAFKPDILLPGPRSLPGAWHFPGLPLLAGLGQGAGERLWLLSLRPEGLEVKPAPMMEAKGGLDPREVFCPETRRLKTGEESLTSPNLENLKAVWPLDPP
Procedure, shortened: as §1

[13] = biological target: T8, ETS2 (Homo sapiens, UniProt P15036 1-469); details: protein: recombinant; tags: N-terminal GST; dsDNA, one strand shown
T8 sequence: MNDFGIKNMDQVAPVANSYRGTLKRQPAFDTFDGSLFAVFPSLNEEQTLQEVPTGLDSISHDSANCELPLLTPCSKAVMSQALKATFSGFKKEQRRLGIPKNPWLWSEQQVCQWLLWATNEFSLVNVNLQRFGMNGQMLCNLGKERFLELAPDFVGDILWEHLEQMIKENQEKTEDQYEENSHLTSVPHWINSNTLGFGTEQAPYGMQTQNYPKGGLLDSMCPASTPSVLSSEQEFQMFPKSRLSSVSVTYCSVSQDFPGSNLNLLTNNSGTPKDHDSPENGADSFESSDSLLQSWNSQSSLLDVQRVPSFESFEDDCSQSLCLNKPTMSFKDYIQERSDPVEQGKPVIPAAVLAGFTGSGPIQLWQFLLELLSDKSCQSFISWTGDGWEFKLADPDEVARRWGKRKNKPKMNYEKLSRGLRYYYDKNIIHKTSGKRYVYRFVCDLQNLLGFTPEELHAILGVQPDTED
Procedure, shortened: as §1

[14] = biological target: T9, SPDEF (Homo sapiens, UniProt O95238 1-335); details: protein: recombinant; tags: N-terminal GST; dsDNA, one strand shown
T9 sequence: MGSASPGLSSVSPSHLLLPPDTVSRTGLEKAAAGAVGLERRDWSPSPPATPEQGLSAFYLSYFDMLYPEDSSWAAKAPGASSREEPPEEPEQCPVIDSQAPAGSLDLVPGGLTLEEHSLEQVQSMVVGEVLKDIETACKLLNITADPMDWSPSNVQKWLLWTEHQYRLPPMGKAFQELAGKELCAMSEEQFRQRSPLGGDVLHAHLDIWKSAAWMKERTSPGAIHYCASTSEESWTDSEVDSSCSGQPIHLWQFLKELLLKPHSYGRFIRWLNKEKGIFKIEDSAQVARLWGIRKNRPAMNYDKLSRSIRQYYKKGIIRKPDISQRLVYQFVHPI
Procedure, shortened: as §1

[15] = biological target: T10, ETV7 (Homo sapiens, UniProt Q9Y603 1-341); details: protein: recombinant; tags: N-terminal GST; dsDNA, one strand shown
T10 sequence: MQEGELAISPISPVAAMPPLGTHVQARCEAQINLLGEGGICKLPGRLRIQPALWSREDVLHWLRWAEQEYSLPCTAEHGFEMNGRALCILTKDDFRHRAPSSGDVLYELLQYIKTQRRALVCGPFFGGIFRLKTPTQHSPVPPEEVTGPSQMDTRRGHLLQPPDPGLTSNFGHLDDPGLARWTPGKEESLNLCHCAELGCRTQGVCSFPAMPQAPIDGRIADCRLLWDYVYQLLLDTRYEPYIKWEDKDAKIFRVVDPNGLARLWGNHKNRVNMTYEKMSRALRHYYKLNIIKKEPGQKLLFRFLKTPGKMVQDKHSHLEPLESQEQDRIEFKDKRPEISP
Procedure, shortened: as §1

[16] = biological target: T11, ELF5 (Homo sapiens, UniProt Q9UKW6-2 1-255); details: protein: recombinant; tags: N-terminal GST; dsDNA, one strand shown
T11 sequence: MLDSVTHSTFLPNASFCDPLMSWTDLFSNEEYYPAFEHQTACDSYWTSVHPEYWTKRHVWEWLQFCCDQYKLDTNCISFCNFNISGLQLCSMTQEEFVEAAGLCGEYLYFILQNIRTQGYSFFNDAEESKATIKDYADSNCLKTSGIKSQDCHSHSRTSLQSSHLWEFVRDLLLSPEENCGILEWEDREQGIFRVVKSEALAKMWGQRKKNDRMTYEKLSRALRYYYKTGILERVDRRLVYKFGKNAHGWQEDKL
Procedure, shortened: as §1

[17] = biological target: T12, ETV3 (Homo sapiens, UniProt P41162-2 1-143); details: protein: recombinant; tags: N-terminal GST; dsDNA, one strand shown
T12 sequence: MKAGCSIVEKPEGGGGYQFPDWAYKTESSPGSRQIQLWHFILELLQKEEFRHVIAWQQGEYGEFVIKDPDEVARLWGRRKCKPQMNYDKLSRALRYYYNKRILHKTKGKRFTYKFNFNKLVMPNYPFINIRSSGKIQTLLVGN
Procedure, shortened: as §1

[18] = biological target: ETV6 (Homo sapiens, UniProt P41212 1-452); details: protein: recombinant; tags: N-terminal GST; dsDNA, one strand shown
Procedure, shortened: as §1

Sequence of CRX (O43186 whole entry): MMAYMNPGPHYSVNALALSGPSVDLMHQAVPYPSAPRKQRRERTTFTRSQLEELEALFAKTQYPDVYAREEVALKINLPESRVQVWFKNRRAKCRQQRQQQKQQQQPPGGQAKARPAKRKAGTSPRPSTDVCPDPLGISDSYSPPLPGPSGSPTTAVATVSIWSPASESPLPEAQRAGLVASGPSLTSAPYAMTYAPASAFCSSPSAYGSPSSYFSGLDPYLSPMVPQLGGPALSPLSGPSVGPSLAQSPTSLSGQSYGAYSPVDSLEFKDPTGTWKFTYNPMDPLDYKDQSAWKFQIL
Sequence of ETV5 (P41161 whole entry): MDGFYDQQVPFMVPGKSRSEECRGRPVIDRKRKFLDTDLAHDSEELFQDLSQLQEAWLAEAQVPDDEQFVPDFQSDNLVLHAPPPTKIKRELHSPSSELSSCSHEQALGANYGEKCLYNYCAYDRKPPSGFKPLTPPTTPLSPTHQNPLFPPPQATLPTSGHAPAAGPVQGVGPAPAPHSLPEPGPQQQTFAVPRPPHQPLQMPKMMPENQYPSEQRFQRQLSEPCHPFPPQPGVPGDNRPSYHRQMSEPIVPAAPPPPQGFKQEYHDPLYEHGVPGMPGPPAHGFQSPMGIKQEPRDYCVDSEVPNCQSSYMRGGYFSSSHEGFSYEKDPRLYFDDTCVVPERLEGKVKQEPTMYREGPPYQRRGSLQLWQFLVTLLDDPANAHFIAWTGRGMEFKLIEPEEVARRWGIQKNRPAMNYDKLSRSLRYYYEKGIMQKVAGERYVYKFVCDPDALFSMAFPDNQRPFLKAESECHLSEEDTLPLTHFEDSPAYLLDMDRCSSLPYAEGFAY
Sequence of ETV6 (P41212 whole entry): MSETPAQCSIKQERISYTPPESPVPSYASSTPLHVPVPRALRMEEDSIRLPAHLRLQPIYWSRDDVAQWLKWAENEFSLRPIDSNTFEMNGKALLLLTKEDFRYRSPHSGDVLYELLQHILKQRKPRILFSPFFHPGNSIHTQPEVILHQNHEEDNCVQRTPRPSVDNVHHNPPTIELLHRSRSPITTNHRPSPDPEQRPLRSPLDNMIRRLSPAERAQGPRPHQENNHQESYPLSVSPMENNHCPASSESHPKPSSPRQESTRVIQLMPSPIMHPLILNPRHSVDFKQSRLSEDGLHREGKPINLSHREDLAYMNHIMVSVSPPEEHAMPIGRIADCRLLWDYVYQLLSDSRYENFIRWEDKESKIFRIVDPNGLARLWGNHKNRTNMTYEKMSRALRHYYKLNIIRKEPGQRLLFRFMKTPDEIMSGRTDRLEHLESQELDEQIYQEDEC
Sequence of ETV1 (P50549 whole entry): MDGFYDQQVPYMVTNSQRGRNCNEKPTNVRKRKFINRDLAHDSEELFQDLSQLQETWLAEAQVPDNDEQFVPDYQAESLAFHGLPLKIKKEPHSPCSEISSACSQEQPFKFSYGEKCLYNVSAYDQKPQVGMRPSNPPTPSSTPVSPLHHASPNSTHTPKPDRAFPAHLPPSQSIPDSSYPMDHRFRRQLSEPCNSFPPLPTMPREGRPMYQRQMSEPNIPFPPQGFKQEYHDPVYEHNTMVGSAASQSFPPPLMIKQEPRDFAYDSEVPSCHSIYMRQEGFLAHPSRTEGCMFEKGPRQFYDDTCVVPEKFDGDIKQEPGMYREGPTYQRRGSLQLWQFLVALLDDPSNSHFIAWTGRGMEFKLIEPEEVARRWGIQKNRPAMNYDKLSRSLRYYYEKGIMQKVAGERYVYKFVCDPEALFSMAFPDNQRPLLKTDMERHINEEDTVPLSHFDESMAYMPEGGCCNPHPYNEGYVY
Sequence of ELF4 (Q99607 whole entry): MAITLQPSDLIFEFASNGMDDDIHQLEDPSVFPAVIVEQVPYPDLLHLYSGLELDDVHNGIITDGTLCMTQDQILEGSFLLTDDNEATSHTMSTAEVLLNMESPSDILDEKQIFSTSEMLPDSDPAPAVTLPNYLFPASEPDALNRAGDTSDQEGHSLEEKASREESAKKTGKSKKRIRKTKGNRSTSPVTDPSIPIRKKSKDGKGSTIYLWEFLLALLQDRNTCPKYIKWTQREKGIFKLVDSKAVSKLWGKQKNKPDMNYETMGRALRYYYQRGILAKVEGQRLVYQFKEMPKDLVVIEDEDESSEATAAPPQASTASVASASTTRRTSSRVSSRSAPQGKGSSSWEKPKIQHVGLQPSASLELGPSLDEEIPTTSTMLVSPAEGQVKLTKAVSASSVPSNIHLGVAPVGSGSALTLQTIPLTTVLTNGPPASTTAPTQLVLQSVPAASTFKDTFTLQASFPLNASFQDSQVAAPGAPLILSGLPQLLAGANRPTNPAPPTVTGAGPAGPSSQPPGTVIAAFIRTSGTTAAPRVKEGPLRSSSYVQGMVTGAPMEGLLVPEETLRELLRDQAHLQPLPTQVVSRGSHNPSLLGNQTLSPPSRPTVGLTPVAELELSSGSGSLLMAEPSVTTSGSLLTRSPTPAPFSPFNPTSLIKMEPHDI
Sequence of HSF1 (Q00613 whole entry): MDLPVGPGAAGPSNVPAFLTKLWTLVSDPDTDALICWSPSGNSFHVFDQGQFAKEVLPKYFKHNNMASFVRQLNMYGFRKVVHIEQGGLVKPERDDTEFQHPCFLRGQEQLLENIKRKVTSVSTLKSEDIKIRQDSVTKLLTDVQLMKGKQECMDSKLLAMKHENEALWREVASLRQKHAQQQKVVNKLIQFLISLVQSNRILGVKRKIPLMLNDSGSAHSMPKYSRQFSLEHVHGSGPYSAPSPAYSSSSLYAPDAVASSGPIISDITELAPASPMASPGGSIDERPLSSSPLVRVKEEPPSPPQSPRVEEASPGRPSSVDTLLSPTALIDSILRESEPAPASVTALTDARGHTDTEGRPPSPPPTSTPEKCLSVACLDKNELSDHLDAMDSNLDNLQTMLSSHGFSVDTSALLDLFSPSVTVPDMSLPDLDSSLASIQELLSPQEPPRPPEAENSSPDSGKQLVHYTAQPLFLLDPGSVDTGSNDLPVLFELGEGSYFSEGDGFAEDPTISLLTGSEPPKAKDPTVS

TTATGC
binding signal [1]: 1.24 fold enrichment (6-mer frequency, TF over GST control)
binding signal [2]: 1.3 fold enrichment (6-mer frequency, TF over GST control)
binding signal [3]: 1.58 fold enrichment (6-mer frequency, TF over GST control)
binding signal [4]: 1.55 fold enrichment (6-mer frequency, TF over GST control)
binding signal [5]: 1.31 fold enrichment (6-mer frequency, TF over GST control)
binding signal [6]: 1.33 fold enrichment (6-mer frequency, TF over GST control)
binding signal [7]: 1.22 fold enrichment (6-mer frequency, TF over GST control)
binding signal [8]: 1.48 fold enrichment (6-mer frequency, TF over GST control)
binding signal [9]: 2.28 fold enrichment (6-mer frequency, TF over GST control)
binding signal [10]: 1.32 fold enrichment (6-mer frequency, TF over GST control)
binding signal [11]: 1.16 fold enrichment (6-mer frequency, TF over GST control)
binding signal [12]: 1.33 fold enrichment (6-mer frequency, TF over GST control)
binding signal [13]: 1.28 fold enrichment (6-mer frequency, TF over GST control)
binding signal [14]: 1.37 fold enrichment (6-mer frequency, TF over GST control)
binding signal [15]: 1.44 fold enrichment (6-mer frequency, TF over GST control)
binding signal [16]: 1.29 fold enrichment (6-mer frequency, TF over GST control)
binding signal [17]: 1.34 fold enrichment (6-mer frequency, TF over GST control)
binding signal [18]: 1.31 fold enrichment (6-mer frequency, TF over GST control)
